# Assay results as given in PubChem BioAssay.
# Calls of active or inactive are those of the source.
# Columns and labels:
# [1] = tested on: PRMT1 (protein arginine N-methyltransferase 1); assay: PRMT1 binders on small-molecule microarrays, primary screen, biochemical, small-molecule microarray, 635 nm fluorescence (AID 1088); settings: small-molecule microarray binding, higher = more signal;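 also: binding of Prmt1 protein to compounds spotted on small-molecule microarray slides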
# [2] = yeast growth modulation, basal conditions, primary screen, YJM789 clinical isolate, OD600, 24 h (AID 1089);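 also: growth of clinical yeast isolate S. cerevisiae YJM 789 seeded 1000 cells per well; test concentration not given here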; settings: S. cerevisiae YJM789 growth, higher = more signal, called active from +8 up or from −8 down
# [3] = fission yeast growth modulation, primary screen, strain 972, OD600, 24 h, no modulator (AID 1090);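 also: basal condition with compound alone and no growth modifier present; test concentration not given here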; settings: S. pombe 972 growth, higher = more signal, called active from +8 up or from −8 down
# [4] = S. cerevisiae growth modulation with rapamycin, primary screen, strain BY4716, OD600, 96 h (AID 1091); settings: higher = more signal, called active from +8 up or from −8 down; also: test concentration not given here
# [5] = molecular target: Torsin-1A-interacting protein 2 (Homo sapiens) (UniProt Q8NFQ8); assay: LULL1 binders on small-molecule microarray, primary screen, cell lysate, human LULL1 lysate, 635/667 nm fluorescence (AID 1092); settings: hLULL1 lysate binding, 635 nm fluorescence, higher = more signal;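 also: probe is lysate of COS7 cells overexpressing human LULL1; score merges per-feature 667 nm fluorescence with signal-to-noise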
# [6] = E. coli growth modulation, two-sided OD650, primary screen, E. coli filamentation project, strain DRC41, 24 h (AID 1093); settings: OD650, 24 h, higher = more signal, called active from +8 up or from −8 down;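 also: MC1000 strain lacking acrAB efflux and sulA so SOS filamentation is blocked; test concentration not given here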
# [7] = small-molecule microarray binders of probe aLefty2, primary screen, biochemical, biotinylated probe, 635/667 nm fluorescence (AID 1094); settings: higher = more signal;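 also: score merges spot fluorescence near 667 nm with spot signal-to-noise ratio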
# [8] = tested on: Noggin (protein binding on small-molecule microarray); assay: Noggin binders on small-molecule microarray, primary screen, biochemical, 635/667 nm fluorescence (AID 1095); settings: 635 nm fluorescence, higher = more signal;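 also: score merges 667 nm feature fluorescence with signal to noise over triplicate slides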
# [9] = molecular target: Neurogenic locus notch homolog protein 3 (Homo sapiens) (UniProt Q9UM47); assay: NOTCH3 binders on small-molecule microarray, primary screen, biochemical, 635/667 nm fluorescence (AID 1096); settings: NOTCH3 binding, 635 nm fluorescence, higher = more signal
# [10] = small-molecule microarray binders of probe aEGFR, primary screen, biochemical, biotinylated probe, 635/667 nm fluorescence (AID 1097); settings: higher = more signal;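 also: probe is a biotinylated anti-EGFR antibody binding compounds printed on slides; score combines fluorescence near 667 nm and signal to noise of each spot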
# [11] = tested on: Plasmodium falciparum Sir2 (PF13_0152, Sir2A); assay: pfSir2 binders on small-molecule microarrays, primary screen, biochemical, small-molecule microarray, 635 nm fluorescence (AID 1098); settings: small-molecule microarray binding, fluorescence 635 nm; higher = more signal;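 also: score merges spot fluorescence intensity with its signal-to-noise ratio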
# [12] = small-molecule microarray binders of probe aDKK1, primary screen, biochemical, biotinylated probe, 635/667 nm fluorescence (AID 1099); settings: higher = more signal;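 also: score merges 667nm spot fluorescence with signal to noise across triplicate slides; reference of the scale not given here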
# [13] = small-molecule microarray binders of probe aCHRDL2, primary screen, biochemical, biotinylated probe, 635/667 nm fluorescence (AID 1100); settings: higher = more signal
# [14] = splicing luciferase reporter signal modulators, primary screen, spliceosome inhibition project, cell-based, HEK293, splice +/- reporter (AID 1101); settings: luminescence, 24 h, higher = more signal, called active from +8 up or from −8 down;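 also: HEK293 cells carrying a splicing-competent luciferase reporter gene; test concentration not given here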
# [15] = molecular target: Fibroblast growth factor 10 (Homo sapiens) (UniProt O15520); assay: FGF10 binders on small-molecule microarrays, primary screen, biochemical, small-molecule microarray, 635 nm fluorescence (AID 1102); settings: FGF10 binding, fluorescence 635 nm, higher = more signal
# [16] = tested on: glycogen synthase kinase-3 (GSK3A per assay name; protocol says GSK3B); assay: GSK3 binders on small-molecule microarrays, primary screen, biochemical, small-molecule microarray, 635 nm fluorescence, GSK3A (AID 1103); settings: small-molecule microarray binding, fluorescence 635 nm; higher = more signal; also: the record names both GSK3A and GSK3B
# [17] = molecular target: Epidermal growth factor receptor (Homo sapiens) (UniProt P00533); assay: EGFR binders on small-molecule microarrays, primary screen, biochemical, small-molecule microarray, 635 nm fluorescence (AID 1104); settings: EGFR binding, higher = more signal;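 also: score merges 667 nm emission intensity with spot signal to noise over triplicate slides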
# [18] = molecular target: Follistatin-related protein 3 (Homo sapiens) (UniProt O95633); assay: FSTL3 binders on small-molecule microarrays, primary screen, biochemical, small-molecule microarray, 635 nm fluorescence (AID 1105); settings: FSTL3 binding, higher = more signal;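 also: score merges emission near 667 nm and signal to noise per printed spot across three slides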
# [19] = molecular target: Dickkopf-related protein 1 (Homo sapiens) (UniProt O94907); assay: DKK1 binders on small-molecule microarrays, primary screen, biochemical, small-molecule microarray, 635 nm fluorescence scan (AID 1106); settings: DKK1 binding, higher = more signal;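 also: score merges emission near 667 nm with signal to noise over three replicate slides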
# [20] = tested on: Inhibin beta A chain (activin A); assay: INHBA (activin A) binders on microarrays, primary screen, biochemical, small-molecule microarray, 635 nm fluorescence scan (AID 1107); settings: small-molecule microarray binding, higher = more signal;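 also: mouse activin A protein probed at 4.33 µg/mL on printed slides; score merges bound-protein fluorescence near 667 nm with spot signal-to-noise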
# Sequence of Epidermal growth factor receptor (Homo sapiens) (P00533 whole entry, looked up): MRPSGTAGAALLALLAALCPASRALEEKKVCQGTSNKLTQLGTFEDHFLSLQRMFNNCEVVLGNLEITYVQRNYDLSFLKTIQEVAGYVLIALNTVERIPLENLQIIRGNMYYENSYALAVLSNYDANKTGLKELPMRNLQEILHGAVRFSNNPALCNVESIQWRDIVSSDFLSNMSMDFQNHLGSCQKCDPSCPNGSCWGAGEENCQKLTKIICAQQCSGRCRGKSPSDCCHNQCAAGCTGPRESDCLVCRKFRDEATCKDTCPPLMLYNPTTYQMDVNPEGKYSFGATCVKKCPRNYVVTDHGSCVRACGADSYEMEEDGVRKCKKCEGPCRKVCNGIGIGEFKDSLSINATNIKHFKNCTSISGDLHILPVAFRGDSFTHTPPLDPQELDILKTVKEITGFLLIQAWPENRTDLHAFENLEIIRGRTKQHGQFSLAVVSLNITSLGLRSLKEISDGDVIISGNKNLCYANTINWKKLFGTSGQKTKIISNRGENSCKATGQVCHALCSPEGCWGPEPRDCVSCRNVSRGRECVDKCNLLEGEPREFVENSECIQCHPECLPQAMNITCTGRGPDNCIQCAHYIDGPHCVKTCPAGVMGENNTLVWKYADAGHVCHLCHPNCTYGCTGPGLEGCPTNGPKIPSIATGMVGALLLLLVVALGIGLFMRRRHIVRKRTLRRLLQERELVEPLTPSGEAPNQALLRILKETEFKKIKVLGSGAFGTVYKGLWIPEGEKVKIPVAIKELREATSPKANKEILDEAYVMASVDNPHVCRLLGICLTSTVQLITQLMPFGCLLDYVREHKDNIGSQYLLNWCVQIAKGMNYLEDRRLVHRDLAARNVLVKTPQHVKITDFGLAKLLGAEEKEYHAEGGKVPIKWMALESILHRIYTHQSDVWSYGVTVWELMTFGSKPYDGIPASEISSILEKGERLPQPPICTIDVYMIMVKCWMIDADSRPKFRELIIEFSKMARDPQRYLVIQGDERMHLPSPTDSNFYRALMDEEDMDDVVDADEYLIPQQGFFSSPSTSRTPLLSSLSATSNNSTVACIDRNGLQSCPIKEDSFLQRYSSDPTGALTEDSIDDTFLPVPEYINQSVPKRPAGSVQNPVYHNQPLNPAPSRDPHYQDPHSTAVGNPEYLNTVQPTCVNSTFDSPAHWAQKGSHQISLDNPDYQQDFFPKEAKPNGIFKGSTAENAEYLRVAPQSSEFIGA
# Sequence of Dickkopf-related protein 1 (Homo sapiens) (O94907 whole entry, looked up): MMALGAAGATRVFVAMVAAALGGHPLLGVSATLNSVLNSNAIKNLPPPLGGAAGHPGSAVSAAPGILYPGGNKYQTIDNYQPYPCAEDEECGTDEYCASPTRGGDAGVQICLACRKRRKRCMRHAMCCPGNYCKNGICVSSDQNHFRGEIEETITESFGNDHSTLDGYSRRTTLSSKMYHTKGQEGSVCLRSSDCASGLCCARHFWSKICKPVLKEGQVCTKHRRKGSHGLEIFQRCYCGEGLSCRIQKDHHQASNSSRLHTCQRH
# Sequence of Torsin-1A-interacting protein 2 (Homo sapiens) (Q8NFQ8 whole entry, looked up): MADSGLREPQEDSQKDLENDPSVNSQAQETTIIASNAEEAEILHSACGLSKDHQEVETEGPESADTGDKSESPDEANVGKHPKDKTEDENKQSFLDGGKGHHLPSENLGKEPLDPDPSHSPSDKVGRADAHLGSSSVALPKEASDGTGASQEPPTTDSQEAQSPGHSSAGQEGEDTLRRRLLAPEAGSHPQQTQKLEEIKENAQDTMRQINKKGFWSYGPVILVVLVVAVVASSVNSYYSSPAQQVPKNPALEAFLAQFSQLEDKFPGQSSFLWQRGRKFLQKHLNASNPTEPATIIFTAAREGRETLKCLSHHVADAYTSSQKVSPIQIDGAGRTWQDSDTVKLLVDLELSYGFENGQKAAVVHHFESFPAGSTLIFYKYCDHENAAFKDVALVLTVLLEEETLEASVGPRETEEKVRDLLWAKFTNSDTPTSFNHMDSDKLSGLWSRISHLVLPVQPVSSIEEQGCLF
# Sequence of Follistatin-related protein 3 (Homo sapiens) (O95633 whole entry, looked up): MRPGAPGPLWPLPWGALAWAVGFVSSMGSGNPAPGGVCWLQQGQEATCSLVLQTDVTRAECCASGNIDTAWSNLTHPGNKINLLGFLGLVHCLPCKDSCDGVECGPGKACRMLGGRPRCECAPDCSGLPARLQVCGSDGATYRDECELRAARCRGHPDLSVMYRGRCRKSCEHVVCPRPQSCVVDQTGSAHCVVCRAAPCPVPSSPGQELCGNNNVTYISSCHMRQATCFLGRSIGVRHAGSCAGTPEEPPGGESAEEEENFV
# Sequence of Neurogenic locus notch homolog protein 3 (Homo sapiens) (Q9UM47 whole entry, looked up): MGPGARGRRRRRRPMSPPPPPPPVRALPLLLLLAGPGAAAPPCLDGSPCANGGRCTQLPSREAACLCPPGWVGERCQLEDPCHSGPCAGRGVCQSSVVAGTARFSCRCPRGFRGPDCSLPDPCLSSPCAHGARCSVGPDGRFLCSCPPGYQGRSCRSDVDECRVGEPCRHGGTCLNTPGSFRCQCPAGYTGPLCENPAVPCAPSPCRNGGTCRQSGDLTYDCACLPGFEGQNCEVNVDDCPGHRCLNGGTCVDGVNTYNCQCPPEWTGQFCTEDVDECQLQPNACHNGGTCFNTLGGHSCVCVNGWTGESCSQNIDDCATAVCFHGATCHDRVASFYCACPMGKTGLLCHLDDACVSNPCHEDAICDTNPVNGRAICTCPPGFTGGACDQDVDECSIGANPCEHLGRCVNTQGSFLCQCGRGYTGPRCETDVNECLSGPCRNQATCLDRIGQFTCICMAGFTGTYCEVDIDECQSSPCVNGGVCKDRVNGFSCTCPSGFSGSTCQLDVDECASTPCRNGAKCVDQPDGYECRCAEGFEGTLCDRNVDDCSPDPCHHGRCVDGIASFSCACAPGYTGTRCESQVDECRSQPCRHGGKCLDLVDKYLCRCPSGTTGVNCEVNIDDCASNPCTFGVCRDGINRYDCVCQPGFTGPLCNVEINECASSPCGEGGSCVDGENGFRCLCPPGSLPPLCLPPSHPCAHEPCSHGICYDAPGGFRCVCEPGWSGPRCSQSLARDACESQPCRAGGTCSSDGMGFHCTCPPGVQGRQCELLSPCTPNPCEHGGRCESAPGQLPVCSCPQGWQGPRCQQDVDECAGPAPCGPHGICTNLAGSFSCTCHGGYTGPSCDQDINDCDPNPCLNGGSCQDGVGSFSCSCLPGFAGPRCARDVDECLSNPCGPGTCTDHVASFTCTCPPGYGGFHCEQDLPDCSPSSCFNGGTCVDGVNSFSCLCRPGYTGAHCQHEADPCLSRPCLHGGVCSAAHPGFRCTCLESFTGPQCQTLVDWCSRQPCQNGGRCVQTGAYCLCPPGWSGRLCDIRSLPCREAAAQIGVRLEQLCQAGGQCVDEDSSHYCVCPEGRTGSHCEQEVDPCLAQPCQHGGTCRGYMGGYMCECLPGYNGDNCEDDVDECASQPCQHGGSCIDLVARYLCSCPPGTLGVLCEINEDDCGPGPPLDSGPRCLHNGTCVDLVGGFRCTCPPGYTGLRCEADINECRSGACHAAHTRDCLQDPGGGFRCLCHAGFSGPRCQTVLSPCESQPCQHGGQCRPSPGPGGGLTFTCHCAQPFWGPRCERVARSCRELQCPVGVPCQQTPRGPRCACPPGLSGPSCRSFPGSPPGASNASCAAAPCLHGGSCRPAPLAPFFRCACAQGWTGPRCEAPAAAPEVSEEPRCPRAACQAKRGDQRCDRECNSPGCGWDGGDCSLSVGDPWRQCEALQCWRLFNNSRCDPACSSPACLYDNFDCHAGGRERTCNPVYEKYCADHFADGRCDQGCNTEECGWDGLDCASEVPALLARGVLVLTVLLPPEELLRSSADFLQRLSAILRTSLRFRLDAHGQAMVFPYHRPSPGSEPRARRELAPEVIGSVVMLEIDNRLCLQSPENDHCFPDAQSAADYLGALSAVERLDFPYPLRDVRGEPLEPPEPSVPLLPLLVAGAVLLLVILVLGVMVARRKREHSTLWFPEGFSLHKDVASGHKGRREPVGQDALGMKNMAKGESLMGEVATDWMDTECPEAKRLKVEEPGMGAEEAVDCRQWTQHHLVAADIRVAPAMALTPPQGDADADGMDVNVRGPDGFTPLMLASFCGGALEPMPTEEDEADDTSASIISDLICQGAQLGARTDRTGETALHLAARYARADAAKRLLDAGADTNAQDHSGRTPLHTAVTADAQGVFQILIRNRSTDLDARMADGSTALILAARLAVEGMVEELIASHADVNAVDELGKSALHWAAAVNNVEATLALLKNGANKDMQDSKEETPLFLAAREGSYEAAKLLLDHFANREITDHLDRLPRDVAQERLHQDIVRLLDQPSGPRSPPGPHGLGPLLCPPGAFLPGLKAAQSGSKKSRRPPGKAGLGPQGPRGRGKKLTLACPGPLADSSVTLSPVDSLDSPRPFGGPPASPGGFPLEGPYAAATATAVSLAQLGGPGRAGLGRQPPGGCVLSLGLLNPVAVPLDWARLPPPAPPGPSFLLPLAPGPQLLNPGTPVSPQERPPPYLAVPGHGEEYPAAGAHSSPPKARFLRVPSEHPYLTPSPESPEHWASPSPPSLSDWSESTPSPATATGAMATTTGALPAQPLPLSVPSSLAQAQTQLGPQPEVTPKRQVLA
# Sequence of Fibroblast growth factor 10 (Homo sapiens) (O15520 whole entry, looked up): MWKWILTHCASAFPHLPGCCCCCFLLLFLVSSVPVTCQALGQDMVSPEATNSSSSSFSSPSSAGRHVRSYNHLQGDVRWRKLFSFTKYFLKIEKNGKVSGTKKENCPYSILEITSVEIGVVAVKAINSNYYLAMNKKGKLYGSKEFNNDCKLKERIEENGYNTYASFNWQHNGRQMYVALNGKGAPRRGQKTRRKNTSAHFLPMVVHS
SMILES,composite z-score [1],z-score [2],z-score [3],z-score [4],composite z-score [5],z-score [6],composite z-score [7],composite z-score [8],composite z-score [9],composite z-score [10],composite z-score [11],composite z-score [12],composite z-score [13],z-score [14],composite z-score [15],composite z-score [16],composite z-score [17],composite z-score [18],composite z-score [19],composite z-score [20]
CCCN1C(=O)[C@@]2(CCC(=O)OC(C)(C)C)N=C(c3ccc(OCCCO)cc3)O[C@H]2c2ccccc21,1.56,-1.25 (inactive),-1.19 (inactive),1.51 (inactive),2.64,1.2 (inactive),0.0272,1.82,0.518,-0.0371,0.902,-0.243,0.713,0.478 (inactive),0.9,1.22,0.246,0.874,0.242,1.03
C=CCC(OC(C)=O)[C@@H]1[C@@H](N(Cc2cc3ccccc3o2)C(=O)c2ccc(C)cc2)c2cc(OCCCO)ccc2N1C(=O)c1ccc2ccccc2c1 (stereo not given in full),-0.21,-0.44 (inactive),0.116 (inactive),0.0217 (inactive),0.346,1.65 (inactive),-0.0258,0.341,-0.0158,-0.0536,-0.119,-0.0022,0.263,-0.422 (inactive),0.299,-0.274,0.105,0.194,0.0379,1.46
C=CC(=C)C1=CCO[C@@H]1[C@H]1CCCN1S(=O)(=O)c1ccccc1[N+](=O)[O-],0.921,-0.358 (inactive),0.131 (inactive),-0.184 (inactive),0.86,0.301 (inactive),-0.0416,0.35,1.11,-0.115,0.487,-0.268,-0.268,-0.626 (inactive),0.925,0.168,0.578,1.31,0.797,1.27
COCCOC(=O)N1C(=O)[C@@]2(c3cc(C#CCNC(N)=O)ccc31)[C@H](c1ccccc1OCCO)N1[C@H](c3ccccc3)[C@H](c3ccccc3)OC(=O)[C@H]1[C@@H]2C(N)=O,1.55,1.86 (inactive),1.59 (inactive),3.25 (inactive),-0.0889,-0.244 (inactive),-0.0823,1.1,1.09,-0.0512,0.806,0.117,0.106,-0.265 (inactive),0.848,0.786,0.528,1.26,0.439,0.719
O=C1C[C@]2(c3ccc([N+](=O)[O-])cc3)C(=O)N(CC(F)(F)F)c3cc(CO)ccc3[C@H]2N1CC12CC3CC(CC(C3)C1)C2,1.08,0.116 (inactive),1.21 (inactive),-1.69 (inactive),2.49,-0.577 (inactive),-0.145,0.363,-0.234,-0.0972,1.75,-0.157,0.115,0.452 (inactive),0.0399,0.284,-0.736,0.23,0.301,0.36
